Assay outcomes deposited in PubChem by National Center for Advancing Translational Sciences (NCATS).
The full list was thinned out, with hits kept by preference.
GFP derepression: qHTS Assay for Epigenetic Modulators; mouse C127i GFP locus derepression, cytometry, 30 h; Potency, µM (series often up to 46.1 µM); actives 0.09% (n = 68,000); AID 597, 2007
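Derepression screen: silenced CMV-GFP reporter in murine C127i cells, 30 h compound incubation at 37 C, washed cells imaged by laser-scanning cytometer to enumerate GFP-expressing objects of 20 to 120 um.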
HBB splicing: qHTS Assay for Modulators of Hemoglobin Beta Chain Splicing; AID 925, 2007; HBB splicing reporter cell assay, activation; EGFP reporter with mutant IVS2-654 intron; response scale: normalised to 500 nM splice-correcting PNA; actives 0.06% (n = 65,000); Potency, µM (top dose mostly 46.1 µM), actives largely listed as activators
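Compounds were applied for 2 days to HeLa EGFP-654 cells, 500/well in Optimem with 2% FCS. The reporter's EGFP is disrupted by mis-splicing of beta-globin intron IVS2-654. Readout: summed well GFP fluorescence from 488 nm laser scanning; reference was 500 nM antisense […] 654 PNA.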
GBA activity: Glucocerebrosidase; AID 360, 2006; Potency, µM; Lysosomal acid glucosylceramidase (Homo sapiens), P04062; actives 1.1% (n = 48,000); purified enzyme, resorufin glucoside fluorescence (screen aimed at inhibitors), 20 min; in the data active = potency below about 15 µM; inconclusive = mostly about 16 µM to 33 µM;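 also: the screen sought inhibitors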
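Wild-type enzyme at 0.2 nM final in 50mM citric acid/KH2PO4, 10mM sodium taurocholate, 0.01% tween-20, pH 5.9, with resorufin beta-D-glucopyranoside at 30 uM final. Compounds titrated, 20 min at RT, red fluorescence read; AC50 from titration.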
Ub-GFP proteasome: Ubiquitin-GFP Assay. AID 526, 2006. 67,000 tested, under 10 active. Ubiquitin-GFP reporter cells, proteasome inhibition, GFP fluorescence; response scale: untreated = 0%, 10 µM MG-132 = 100%. Potency, µM (titrated, usually from 45.9 µM), usual class: activators; active = well fitted activation curve with a large enough effect, not every such curve was filed as active; inconclusive = small, poorly fitted or top-dose-only effect, or another doubt; inactive = no such curve, though single readings can be large or run the other way
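Proteasome blockade was scored as a rise in GFP-expressing U2OS cells carrying a ubiquitin(G76V)-GFP construct, imaged after 4 hr compound treatment at 37 °C across a 46 uM–2.9 nM series.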
USP2a inhib: qHTS Assay for Inhibitors of Ubiquitin-specific Protease USP2a. Ubiquitin carboxyl-terminal hydrolase 2 (Homo sapiens), O75604. Potency, µM (top dose mostly 38.3 µM), actives largely listed as inhibitors. actives 0.1% (n = 60,000). USP2a enzymatic assay, qHTS inhibition. AID 927, 2007; also: nearly all actives have a fitted effect of over 60% in size
Target sequence (O75604 whole entry, looked up): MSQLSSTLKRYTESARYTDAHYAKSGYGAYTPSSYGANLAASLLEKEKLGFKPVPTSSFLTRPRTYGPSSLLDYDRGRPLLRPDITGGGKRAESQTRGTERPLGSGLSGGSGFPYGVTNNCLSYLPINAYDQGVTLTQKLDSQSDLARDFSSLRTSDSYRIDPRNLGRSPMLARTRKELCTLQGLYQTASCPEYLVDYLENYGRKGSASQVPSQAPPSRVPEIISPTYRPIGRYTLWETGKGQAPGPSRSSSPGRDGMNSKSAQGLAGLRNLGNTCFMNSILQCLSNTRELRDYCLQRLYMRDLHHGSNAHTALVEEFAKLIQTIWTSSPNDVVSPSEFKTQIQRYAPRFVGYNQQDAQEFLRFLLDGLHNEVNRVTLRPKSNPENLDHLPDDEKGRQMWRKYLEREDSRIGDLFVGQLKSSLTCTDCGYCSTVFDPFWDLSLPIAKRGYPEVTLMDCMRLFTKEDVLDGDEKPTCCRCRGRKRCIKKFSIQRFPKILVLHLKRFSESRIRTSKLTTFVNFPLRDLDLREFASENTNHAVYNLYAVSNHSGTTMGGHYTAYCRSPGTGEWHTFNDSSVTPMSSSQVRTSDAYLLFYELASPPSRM
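Coupled readout: USP2-cleaved Ub-PLA2 (20nM final) turns over NBD C6-HPC (20uM final), Ex 460nm/Em 535nm after 2.5 h, time-zero read flagging artifacts. Enzyme (20nM final, pH 8.0 Tris) given 30 min RT with compound first; NEM defines full inhibition.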
Numbers stand for hits; - = inactive; ? = inconclusive; . = no result given; [ ] = dose if it differs, or a comment. Unless noted, calls follow the shape of the dose curve; as a rule, active = well fitted curve in the direction sought with a large enough effect; inconclusive = small, poorly fitted or top-dose-only effect, or another doubt; inactive = no such curve, though single readings can be large; an effect the other way counts as inactive or inconclusive.

SMILES	GFP derepression	HBB splicing	GBA activity	Ub-GFP proteasome	USP2a inhib
C#CCn1cnc2c(cnn2-c2ccc(C)c(C)c2)c1=O	-	-	15	-	-
CN(C)c1ncnc2ccc(-c3cccc(C#N)c3)cc12	-[9.22 µM]	-	.	-	-
COc1cccc(OCC(O)CN(CCO)Cc2ccccc2)c1 (configuration not stated)	-	-	13	-	-
Cc1ccc(-n2c(C)cc(C3N=C(N)Nc4nc5ccccc5n43)c2C)c(C)c1 (configuration not stated)	-	-	?	-	-
Cc1cc(C)nc(N2CCC(C(=O)O)CC2)n1	-	.	-	-	?
O=C(Cn1nnc(-c2ccccc2F)n1)Nc1ccc(S(=O)(=O)NC2CCCC2)cc1	-	.	6.9	-	-
CCOc1ccc(-n2c3nc4ccccc4nc3c3c(=O)n(Cc4ccco4)cnc32)cc1	-	.	.	.	.
Cc1[nH]n2c(=O)c3c(nc2c1-c1ccc(Cl)cc1)CCC3	-	.	12	-	-
Cc1cc(C)nc(N2CCC(C(=O)Nc3nnc(C)s3)CC2)n1	-	.	3	-	-
CC(C)c1cc(=O)oc2c3c4c(cc12)CCCN4CCC3	-	-[9.22 µM]	.	-	-
COc1ccccc1Cn1c(-c2ccco2)nc2nc3ccccc3nc21	13µM	-	-	-	-
Cc1nn(-c2ccccc2)c(Cl)c1C1C(C#N)=C(N)Oc2n[nH]c(C)c21 (configuration not stated)	-	-	?	-	-
Cc1nn(-c2ccccc2)c2c1C(c1c(C)[nH]c(C#N)c1C)C(C#N)=C(N)O2 (configuration not stated)	-	-	11	-	-
CCOC(=O)C1CCCN(C(=O)N2CCOCC2)C1 (configuration not stated)	-	-[0.0738 µM]	.	-[9.17 µM]	-[7.66 µM]
CS(=O)(=O)N1CCC(C(=O)Nc2ccc(Oc3ccccc3)cc2)CC1	-	-	14	-	-
Cc1cc(C(=O)COC(=O)c2ccc3c(c2)OCO3)c(C)n1Cc1cccs1	-	-	14	-	-
Cc1cc(C2N=C(N)Nc3nc4ccccc4n32)c(C)n1-c1ccccc1Cl (configuration not stated)	-	-	13	-	-
CCc1ccc(NC(=O)C2CCN(S(C)(=O)=O)CC2)cc1	-	-	?	-	-
CCN1CCN(c2cc(C)c3cc(NC(=O)c4ccc(Br)o4)ccc3n2)CC1	-	-	5.1	-	-
Cc1cccc2c(=O)c(C(=O)N3CCCCCC3)c[nH]c12	-	-	6.5	-	-
Cc1ccc(NC(=O)c2ccccc2C(=O)O)cc1C	-[9.22 µM]	-[9.22 µM]	.	-[9.17 µM]	.
CCN1CCN(c2ccc(NC(=O)c3cccnc3)cc2Cl)CC1	-	.	6.3	-	-
Cc1[nH]n2c(=O)c3c(nc2c1-c1ccccc1)CCC3	-	-	9.5	-	-
CCCn1c(=O)c(C(=O)Nc2ccccc2C(=O)OC)c(O)c2ccccc21	-	-[0.369 µM]	14	.	-
CCn1nc(C(=O)OCC(=O)c2cc(C)n(Cc3cccs3)c2C)c2ccccc2c1=O	-	-	-	-	-
SMILES	GFP derepression	HBB splicing	GBA activity	Ub-GFP proteasome	USP2a inhib
CC(=O)OCC1OC(c2ccc3c(c2)OCO3)C=CC1OC(C)=O (configuration not stated)	.	-[9.22 µM]	.	.	.
O=c1c2c(nc3c(-c4ccccc4)c[nH]n13)CCCC2	-	-	.	-	-
O=C(Nc1ccccc1N1CCCC1)c1cccnc1	-	-	-	-	-
CC(C)c1ccc(NC(=O)C2CCN(S(C)(=O)=O)CC2)cc1	-	-	12	-	-
CCOC(=O)C1CCCN(C(=O)CCC(=O)Nc2ccc3nc(N4CCOCC4)cc(C)c3c2)C1 (configuration not stated)	-	-	2.6	-	-
N#CC1=C(SCC(=O)NC23CC4CC(CC(C4)C2)C3)NC(=O)C(C#N)C12CCCCC2 (configuration not stated)	-	-	6.2	-	-
Cc1ccc(-n2ncc3c(=O)n(CC#N)cnc32)cc1C	-	-	-	-	-
CSCC[C@@H]1NC(=O)C/C=C\[C@@H](C)COC(=O)[C@@H](C)COC1=O	.	-[9.22 µM]	.	.	.
Cc1cc(C)cc(-n2c3nc4ccccc4nc3c3c(=O)n(Cc4ccco4)cnc32)c1	13µM	.	.	.	.
S=C(Nc1ccccc1)Nc1nccs1	32µM	-	.	-	-
COCCCNC(=O)CCC(=O)Nc1ccc2nc(N3CCOCC3)cc(C)c2c1	-	-	6.8	-	-
CCCCNC(=O)CCC(=O)Nc1ccc2nc(N3CCOCC3)cc(C)c2c1	-	-	3.8	-	-
Cc1cccc(NC(=O)Cn2nnc(-c3cccs3)n2)c1C	-	-	-	-	-
CC(=O)c1sc2nc(-c3cccs3)cc(C(F)(F)F)c2c1N	?	?	14	-	-
CCc1nnc2c3cnn(-c4ccc(C)c(C)c4)c3ncn12	-	-	0.21	-	-
CCNc1ncc2nc(-c3cccs3)c(=O)n(Cc3ccc(F)cc3)c2n1	-[9.22 µM]	?	.	-	-
Cc1cc(N2CCOCC2)nc2ccc(NC(=O)C3CCC(C)CC3)cc12 (configuration not stated)	-	-	0.061	-	-
c1ccc(Cn2c(-c3ccco3)nc3nc4ccccc4nc32)cc1	-	-	-	-	-
Cc1ccccc1C(=O)N1CCCN(C(=O)c2ccccc2C)CC1	-	-	-	-	-
CC1CC[C@@]2(C(=O)O)CC[C@]3(C)C(=CCC4[C@@]5(C)CCC(O)C(C)(C)C5CC[C@@]43C)C2C1C (some centres not stated)	.	.	.	.	-
COc1ccc(CNc2ncncc2-c2cccc(NS(C)(=O)=O)c2)c(OC)c1	-[9.22 µM]	-	.	-	-
O=c1c(CCc2ccccc2)nc2cnc(N3CCNCC3)nc2n1C1CC1	-[9.22 µM]	-	.	-	-
Cc1cc(N2CCN(C)CC2)nc2ccc(NC(=O)CCC(=O)NCCC3=CCCCC3)cc12	-	-	?	-	-
Cc1nc2c3cnn(-c4ccc(C)c(C)c4)c3ncn2n1	-	-[0.369 µM]	-	-	-
COCCN1Cc2cccc(C(=O)Nc3ccc(S(=O)(=O)N4CCCCC4)cc3)c2C1=O	-	-	15	-	-
SMILES	GFP derepression	HBB splicing	GBA activity	Ub-GFP proteasome	USP2a inhib
Cc1cc(N)c2ccccc2[n+]1CCCCCCCCCCCCCC[n+]1c(C)cc(N)c2ccccc21	-	-	.	-	16µM
COC(=O)c1ccc(NC(=O)C2CCN(S(C)(=O)=O)CC2)cc1	-	.	-	-	-
O=C(Nc1ccc(N2CCOCC2)cc1)C1CC1	-	-	-	-	-
N#Cc1ccc(NC(=O)c2cc3cc4c5c(c3oc2=N)CCCN5CCC4)cc1	10µM	-	-	-	-
Cc1ccccc1-c1ccc2ncnc(NCc3cccs3)c2c1	-[9.22 µM]	-	.	-	-
COC(=O)c1sccc1NC(=O)Cn1nnc(-c2ccc(C)cc2)n1	-	-	15	-	-
